42 compounds from publication PMC4336329 (PLoS ONE, 2015) can be followed below.

Molecules are shown by their SMILES. The campaign covered roughly 310,000 compounds. About 14,000 (4.5%) showed an effect of 50% or more. The effect is printed as a negative number. This is one part of a sample in which strong results are shown more often than they occur.
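Note: peak tail current of the secondary pulse compared with the same well before compound.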

In this assay the target is human ether-à-go-go-related gene (hERG) potassium channel (human, UniProt Q12809). Kind of assay: primary screen, population patch clamp on CHO cells stably expressing hERG; higher = less effect of the substance.
Chain of human ether-à-go-go-related gene (hERG) potassium channel (Q12809 whole entry, looked up): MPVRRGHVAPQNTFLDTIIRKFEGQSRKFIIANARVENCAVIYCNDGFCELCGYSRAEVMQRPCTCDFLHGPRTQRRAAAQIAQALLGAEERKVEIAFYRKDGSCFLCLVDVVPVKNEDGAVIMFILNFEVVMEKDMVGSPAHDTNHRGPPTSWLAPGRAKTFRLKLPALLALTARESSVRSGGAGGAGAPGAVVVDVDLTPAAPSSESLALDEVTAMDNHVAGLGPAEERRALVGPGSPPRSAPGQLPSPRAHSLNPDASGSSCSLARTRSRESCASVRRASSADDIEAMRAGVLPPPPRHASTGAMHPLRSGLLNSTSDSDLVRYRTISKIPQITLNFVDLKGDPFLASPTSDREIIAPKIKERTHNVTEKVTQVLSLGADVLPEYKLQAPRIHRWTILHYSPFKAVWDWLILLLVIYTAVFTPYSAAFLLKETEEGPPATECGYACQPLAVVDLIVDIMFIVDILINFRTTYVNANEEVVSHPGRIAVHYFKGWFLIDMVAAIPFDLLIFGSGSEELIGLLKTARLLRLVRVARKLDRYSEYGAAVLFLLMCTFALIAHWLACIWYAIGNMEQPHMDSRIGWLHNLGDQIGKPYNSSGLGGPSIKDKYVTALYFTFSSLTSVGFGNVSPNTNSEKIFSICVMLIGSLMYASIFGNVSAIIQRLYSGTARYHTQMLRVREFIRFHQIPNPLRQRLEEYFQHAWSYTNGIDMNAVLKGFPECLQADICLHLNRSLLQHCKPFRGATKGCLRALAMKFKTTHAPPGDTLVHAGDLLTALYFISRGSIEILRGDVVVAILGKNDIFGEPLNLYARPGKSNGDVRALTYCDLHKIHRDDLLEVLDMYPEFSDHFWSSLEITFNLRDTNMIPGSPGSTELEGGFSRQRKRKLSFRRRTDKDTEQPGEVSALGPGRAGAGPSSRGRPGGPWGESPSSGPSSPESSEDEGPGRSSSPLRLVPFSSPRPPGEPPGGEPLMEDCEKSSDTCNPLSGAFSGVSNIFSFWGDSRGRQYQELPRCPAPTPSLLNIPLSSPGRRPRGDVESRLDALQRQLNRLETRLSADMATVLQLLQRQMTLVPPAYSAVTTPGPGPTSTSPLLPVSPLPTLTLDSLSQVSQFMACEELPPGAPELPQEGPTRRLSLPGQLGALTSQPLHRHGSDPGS
On to `COc1ccccc1CNC(=O)Cn1cccc1C(=O)c1ccccc1`, for which the “hERG current change (%, negative = inhibition) at 10uM” value is 8.74%.
Regarding `CC12CCC(CC1=O)C2(C)C` (stereo not drawn), the “hERG current change (%, negative = inhibition) at 10uM” value is 8.29%.
In the case of `CN(C)S(=O)(=O)N1CCN(c2ccnc3cc(Cl)ccc23)CC1` it was -76.2%; in that of `COc1ccc2c(c1)c(=O)c(C(=O)c1ccccc1)cn2Cc1ccc(C)cc1`, -75%; in that of `CC(C)c1ccc(/C=N/NC(=O)C(=O)NCCCN2CCOCC2)cc1`, -20.6%.
`Cc1ccc(C)c(NC(=S)NCc2ccccc2)c1`: the “hERG current change (%, negative = inhibition) at 10uM” value is 13.8%.
Under `CCn1cc(/C=N\NC(=O)Cc2ccc([N+](=O)[O-])cc2)c(C)n1` stands -25.1%; under `O=C(CN(Cc1ccco1)C(=O)CNS(=O)(=O)c1ccc(Cl)cc1)NCc1ccco1`, -55.4%; under `COc1ccc(S(=O)(=O)N(CCC#N)Cc2ccco2)cc1OC`, 17.8%.
Under `CC1CCCCN1CCCNC(=O)C1CCN(c2nnc(-n3cccc3)s2)CC1` (stereo not drawn) stands -27.1%.
For the compound `CCCN(C(=O)Cn1ncc2c(=O)oc3ccccc3c21)c1cccc(C)c1`, the “hERG current change (%, negative = inhibition) at 10uM” value is -54.3%.
For the compound `COc1ccc(-c2cc(C(=O)Nc3cccnc3Cl)no2)cc1OC`, the “hERG current change (%, negative = inhibition) at 10uM” value is on record as 16.6%.
For the compound `COc1ccc(OC)c(/C=N/NC(=O)c2cc[n+](CC(=O)c3ccccc3)cc2)c1.[Br-]`, the “hERG current change (%, negative = inhibition) at 10uM” value is recorded as -5.33%.
Take `Cc1ccc(N2C(=O)SC(Cc3ccccc3)C2=O)cc1` (stereo not drawn): the “hERG current change (%, negative = inhibition) at 10uM” value was 13.7%.
Turning to `COc1ccccc1NC(=O)C1CCCN(c2nc(C)cc(C)n2)C1` (stereo not drawn), the “hERG current change (%, negative = inhibition) at 10uM” value came out at -10%.
In the case of `Cc1cc(C)n(-c2ccc(C(=O)N3CCc4ccccc43)cc2)n1` it was -3.89%; in that of `COC(=O)C1=C(C(=O)OC)[C@@H]2N(C)c3ccc(OC)cc3[C@@]23C[C@@H](C(=O)OC)N(C(=O)CC(C)C)C3=N1`, -14.9%; in that of `CC1CN(C(=O)CCC(=O)NC2CCN(Cc3ccccc3)CC2)c2ccccc2O1` (stereo not drawn), -26.7%.
In the case of `Cc1ccc(-c2nnc(N3CC(C)OC(C)C3)c3ccccc23)cc1` (stereo not drawn) it was -20.6%; in that of `COC(=O)C(C)Sc1ccc2nnc(-c3cccc(F)c3)n2n1` (stereo not drawn), -58%.
With `CC1CCCN(C(=O)C2CCC(CNc3c(N4CCCCC4)c(=O)c3=O)CC2)C1` (stereo not drawn), the “hERG current change (%, negative = inhibition) at 10uM” value is -8.22%.
In the case of `O=C1N(Cc2cccc(Cl)c2)C[C@@H]2C[C@@H](c3cccn3-c3nccs3)N3CCC[C@@]123`, the “hERG current change (%, negative = inhibition) at 10uM” value is listed as -68%.
With `CCCCOc1cccc(C(=O)N(Cc2ccccc2)C2CCS(=O)(=O)C2)c1` (stereo not drawn), the “hERG current change (%, negative = inhibition) at 10uM” value amounted to -14.2%.
In the case of `Cc1nc2ccccc2c2oc(C(=O)N3CCN(C4CCCCC4)CC3)cc12` it was -64.7%.
Turning to `O=C(NC1CC2CCC1C2)C1CCN(S(=O)(=O)c2ccc(-c3nn[nH]n3)cc2)CC1` (stereo not drawn), the “hERG current change (%, negative = inhibition) at 10uM” value is listed as 14.4%.
`CCOC(=O)CSc1nc(=O)n2ccccc2n1`: the “hERG current change (%, negative = inhibition) at 10uM” value is reported as 13.2%.
For `Cc1ccc(C)c(-n2cc(CNC(C)Cn3cncn3)c(-c3ccccc3)n2)c1` (stereo not drawn), the “hERG current change (%, negative = inhibition) at 10uM” value was -45.6%.
For `Cc1cccc(-n2nnc3c(=O)n(Cc4ccccn4)cnc32)c1`, the “hERG current change (%, negative = inhibition) at 10uM” value is reported as -7.65%.
Take `CSc1ccccc1NC(=O)Nc1ccc(Cl)cc1`: the “hERG current change (%, negative = inhibition) at 10uM” value is listed as -1.3%.
As to `O=C(c1ccccc1)c1ccc(OCC(O)CN2CCN(S(=O)(=O)N3CCCCC3)CC2)cc1` (stereo not drawn), the “hERG current change (%, negative = inhibition) at 10uM” value is -73.5%.
In the case of `O=C(CN1C(=O)c2cccc3cccc1c23)Nc1ccc(S(=O)(=O)N2CCOCC2)cc1`, the “hERG current change (%, negative = inhibition) at 10uM” value is on record as -9.06%.
With `COc1ccccc1C(=O)NCC(=O)OCC(=O)c1cccc2ccccc12`, the “hERG current change (%, negative = inhibition) at 10uM” value is recorded as 4.06%.
As for `Cl.Clc1ccccc1CNCc1ccncc1`, the “hERG current change (%, negative = inhibition) at 10uM” value is given as -0.497%.
For the compound `COc1ccc(NC(=O)/C(=C\c2ccc(OS(=O)(=O)c3ccc(C)cc3)cc2)NC(=O)c2ccccc2)cc1`, the “hERG current change (%, negative = inhibition) at 10uM” value stood at 17.1%.
As for `O=C(CCCSc1nc2ccccc2[nH]1)Nc1nnc(C2CC2)s1`, the “hERG current change (%, negative = inhibition) at 10uM” value is given as -1.62%.
Turning to `Cc1ccc(Nc2nc(=O)c3cccnc3s2)c(Br)c1`, the “hERG current change (%, negative = inhibition) at 10uM” value came out at 3.27%.
Consider `Cl.O=C(CCN1CCOCC1)c1ccc(Br)cc1`, for which the “hERG current change (%, negative = inhibition) at 10uM” value is recorded as 25.2%.
Under `COc1ccc(C)cc1S(=O)(=O)Nc1cc(Cl)ccc1Cl` stands 7.53%; under `CCN(CC(=O)NCc1ccc(Cl)cc1)CC(=O)NC1(C#N)CCCC1`, -19.2%.
Consider `NC(=O)Cc1ccc(C(=O)c2ccccc2)s1`, for which the “hERG current change (%, negative = inhibition) at 10uM” value amounted to 7.3%.
`NC(=O)Nc1ccc(Oc2c(F)c(F)c(F)c(F)c2F)cc1`: the “hERG current change (%, negative = inhibition) at 10uM” value was determined as -11.5%.
In the case of `Cc1oc(-c2ccc(Cl)cc2)nc1CS(=O)CC(=O)NCc1ccccn1` (stereo not drawn) it was -10.7%.
